Several values for one entry are separate records, joined by “and”; a condition that tells them apart may be missing. Equal values may be shown once. The campaign covered roughly 5,500 compounds. About 2,000 (36%) were called active. Inconclusive results (about 18%) are left out. Cut-off read from the data, not from the text of the source: active = normalized growth mostly below about 0.91 (no sharp cut-off); inconclusive = no clear call, values can overlap the other calls; inactive = mostly above about 0.92. The list shows a part of the results.
Assay: chemical genetic growth profiling, strain panel (AID 1159580);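 note: tested at 20 µM; growth read once vehicle control cultures reached saturation at 30 °C; 1 = growth at the plate median or of vehicle wells; lower values mean less growth of the strain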
Conditions: S. cerevisiae deletion strains, growth OD

Measured: normalized growth

CCN(CCO)CCCC(C)Nc1ccnc2cc(Cl)ccc12 (configuration not stated)
inactive: locus YAL013W, strain DEP1, stronger effect = lower value 1.01 | locus YAL021C, strain ccr4, stronger effect = lower value 1.03 | locus YAL026C, strain drs2, stronger effect = lower value 1 | locus YAL030W, strain snc1, stronger effect = lower value 0.997 | locus YBL061C, strain skt5, stronger effect = lower value 1 | locus YBR009C, strain hhf1, stronger effect = lower value 1.01 | locus YBR021W, strain FUR4, stronger effect = lower value 1 | locus YBR023C, strain chs3, stronger effect = lower value 0.998 | locus YBR171W, strain sec66, stronger effect = lower value 1.01 | locus YBR229C, strain ROT2, stronger effect = lower value 0.991 | locus YBR231C, strain swc5, stronger effect = lower value 1.01 | locus YBR279W, strain paf1, stronger effect = lower value 1.01 | locus YCL011C, strain gbp2, stronger effect = lower value 1 | locus YCL016C, strain dcc1, stronger effect = lower value 1 | locus YCL029C, strain bik1, stronger effect = lower value 1.01 | locus YCL061C, strain MRC1, stronger effect = lower value 0.993 | locus YCL069W, strain vba3, stronger effect = lower value 0.998 | locus YCR088W, strain abp1, stronger effect = lower value 0.997 | locus YDL005C, strain med2, stronger effect = lower value 0.994 | locus YDL035C, strain GPR1, stronger effect = lower value 1.02 | locus YDL040C, strain nat1, stronger effect = lower value 0.999 | locus YDL074C, strain BRE1, stronger effect = lower value 1.01 | locus YDL101C, strain DUN1, stronger effect = lower value 1.02 | locus YDL134C, strain PPH21, stronger effect = lower value 1 | locus YDL185W, strain tfp1, stronger effect = lower value 1.01 | locus YDL192W, strain arf1, stronger effect = lower value 1.01 | locus YDR001C, strain nth1, stronger effect = lower value 1 | locus YDR069C, strain doa4, stronger effect = lower value 1.01 | locus YDR101C, strain arx1, stronger effect = lower value 1.02 | locus YDR137W, strain rgp1, stronger effect = lower value 0.978 | locus YDR150W, strain NUM1, stronger effect = lower value 1.01 | locus YDR159W, strain sac3, stronger effect = lower value 0.999 | locus YDR162C, strain NBP2, stronger effect = lower value 1.01 | locus YDR195W, strain ref2 1 | locus YDR297W, strain sur2, stronger effect = lower value 1.01 | locus YDR318W, strain mcm21, stronger effect = lower value 1.03 | locus YDR334W, strain swr1, stronger effect = lower value 1.01 | locus YDR335W, strain msn5, stronger effect = lower value 0.999 | locus YDR388W, stronger effect = lower value 1.01 | locus YDR392W, strain spt3, stronger effect = lower value 1.03 | locus YDR502C, strain sam2, stronger effect = lower value 1.02 | locus YEL003W, strain gim4, stronger effect = lower value 1 | locus YEL037C, strain rad23, stronger effect = lower value 1.01 | locus YEL061C, strain CIN8 (second series), stronger effect = lower value 1.01 | locus YEL061C, strain CIN8, stronger effect = lower value 1.01 | locus YER015W, strain faa2, stronger effect = lower value 1.01 | locus YER016W, strain bim1, stronger effect = lower value 1 | locus YER110C, stronger effect = lower value 1.01 | locus YER111C, strain swi4, stronger effect = lower value 1 | locus YER155C, strain BEM2 (second series), stronger effect = lower value 1 | locus YER155C, strain BEM2, stronger effect = lower value 1.01 | locus YER167W, strain BCK2, stronger effect = lower value 1.01 | locus YFR010W, strain ubp6, stronger effect = lower value 1.01 | locus YGL078C, strain dbp3, stronger effect = lower value 1.02 | locus YGL086W, strain mad1, stronger effect = lower value 1.02 | locus YGL167C, strain pmr1, stronger effect = lower value 0.994 | locus YGL173C, strain kem1, stronger effect = lower value 0.996 | locus YGL227W, strain vid30, stronger effect = lower value 0.997 | locus YGL240W, strain doc1, stronger effect = lower value 1.01 | locus YGL248W, strain PDE1, stronger effect = lower value 0.993 | locus YGL253W, strain hxk2, stronger effect = lower value 0.999 | locus YGR078C, strain PAC10, stronger effect = lower value 1.03 | locus YGR135W, strain pre9, stronger effect = lower value 1.01 | locus YGR229C, strain SMI1, stronger effect = lower value 1.03 | locus YGR252W, strain gcn5, stronger effect = lower value 1.21 | locus YHR013C, strain ard1, stronger effect = lower value 1 | locus YHR027C, strain rpn1, stronger effect = lower value 0.988 | locus YHR030C, strain SLT2, stronger effect = lower value 1.01 and 0.985 | locus YHR079C, strain IRE1 (second series), stronger effect = lower value 1.01 | locus YHR079C, strain IRE1, stronger effect = lower value 0.99 | locus YHR094C, strain hxt1, stronger effect = lower value 1.01 | locus YHR129C, strain ARP1, stronger effect = lower value 1.01 | locus YHR142W, strain chs7, stronger effect = lower value 1 | locus YHR200W, strain rpn10, stronger effect = lower value 1.02 | locus YIL066C, strain RNR3, stronger effect = lower value 1.03 | locus YIL073C, strain SPO22, stronger effect = lower value 1.05 | locus YIL125W, strain kgd1, stronger effect = lower value 1 | locus YIR030C, strain dcg1, stronger effect = lower value 1.01 | locus YJL092W, strain hpr5, stronger effect = lower value 0.998 | locus YJL095W, strain BCK1 (second series), stronger effect = lower value 0.995 | locus YJL095W, strain BCK1, stronger effect = lower value 1.01 | locus YJL115W, strain asf1, stronger effect = lower value 1.01 | locus YJL129C, strain trk1, stronger effect = lower value 0.991 | locus YJL134W, strain LCB3, stronger effect = lower value 1.01 | locus YJL154C, strain vps35, stronger effect = lower value 1.01 | locus YJL164C, strain tpk1, stronger effect = lower value 1 | locus YJL166W, strain qcr8, stronger effect = lower value 1 | locus YJL168C, strain set2, stronger effect = lower value 1.01 | locus YJL187C, strain SWE1 (second series), stronger effect = lower value 1.02 | locus YJL187C, strain SWE1, stronger effect = lower value 0.999 | locus YJR043C, strain POL32, stronger effect = lower value 1.04 | locus YJR066W, strain TOR1, stronger effect = lower value 0.961

Reference: PubChem BioAssay AID1159580 (chemical genetic matrix, 2015)
